CHX counter = affects cycloheximide protein synthesis inhibition readout, counter-screen; cell reporter, cycloheximide protein synthesis inhibition counterscreen; max response, %; actives 12% (n = 300,000); in the data active = max response mostly above about 13%, no sharp cut-off; inactive = mostly below about 14%; note: read at 38.3 µM for the half of the compounds with a filed dose; 0% is about no effect
Shiga inhibitor = inhibitors of Shiga toxin in Vero cells; inhibition, % at 38.7 µM; actives 9.2% (n = 290,000); Vero cells, Shiga toxin protein synthesis inhibition reporter; in the data active = inhibition mostly above about 28%, no sharp cut-off; inactive = mostly below about 43%; note: 0% is about no effect
Giardia FBPA inh = Giardia lamblia aldolase inhibition; A8B2U2; purified Giardia FBPA; Potency, µM (series often up to 59.6 µM), inactives show at the highest dose activity, negative = inhibition, hits mostly inhibitors; actives 0.71% (n = 290,000); AID 2451; note: potency is the fitted concentration of half-maximal effect; % is set by controls: 0 for no effect and ±100 for the full control effect; nearly all actives have a fitted effect of over 55% in size
Target sequence (A8B2U2 whole entry, looked up): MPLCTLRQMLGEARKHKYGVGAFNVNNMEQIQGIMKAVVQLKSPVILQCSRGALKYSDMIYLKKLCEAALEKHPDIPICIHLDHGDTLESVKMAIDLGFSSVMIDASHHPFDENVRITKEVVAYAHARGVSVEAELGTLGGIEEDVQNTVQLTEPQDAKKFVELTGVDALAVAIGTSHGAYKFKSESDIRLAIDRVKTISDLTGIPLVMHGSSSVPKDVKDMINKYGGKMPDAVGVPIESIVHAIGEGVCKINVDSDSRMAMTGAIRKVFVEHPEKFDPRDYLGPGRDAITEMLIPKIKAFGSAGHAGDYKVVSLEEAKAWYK
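40 nM FBPA preincubated 10 min at RT with compound (up to 57.5 uM final), then substrate plus GAPDH/TPI/NAD/arsenate coupling and diaphorase/resazurin added. Fluorescence read after 20 min at RT, 525/598 nm.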
Tb PYK inh = T. brucei pyruvate kinase inhibition | actives 0.12% (n = 410,000) | Q57TT1 | Potency, µM (series often up to 76.8 µM), for the others: top-dose activity, negative = inhibition, most hits filed as inhibitors | TbPYK enzyme, Kinase-Glo Plus ATP luminescence, 45 min; note: potency is the fitted concentration of half-maximal effect; % is set by controls: 0 for no effect and ±100 for the full control effect; nearly all actives have a fitted effect of over 50% in size
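In this concentration-response screen, enzyme-free wells defined baseline while DMSO plates tracked drift. Each reaction combined TbPYK, substrate, compound and 130 uM ADP for 45 min at room temperature. Kinase-Glo Plus luminescence gave the signal.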
LmPK inhibitor = inhibitors of Leishmania mexicana pyruvate kinase | purified LmPK, Kinase-Glo ATP luminescence, 1 h | Q27686 | Potency, µM (doses to about 57.5 µM), inactives show top-dose activity change, negative = inhibition, hits mostly inhibitors | actives 0.37% (n = 290,000); note: potency is the fitted concentration of half-maximal effect; % is set by controls: 0 for no effect and ±100 for the full control effect
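ATP generated from ADP (0.1 mM) and PEP (0.5 mM) by 0.1 nM LmPK over 1 h at room temperature (pH 7.2 imidazole buffer) was detected by coupled luciferase luminescence. Values were normalized to uninhibited and no-enzyme wells.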
RE007 growth inh = less growth of the S. pombe RE007 Vpr strain | S. pombe RE007 Vpr strain, BacTiter-Glo ATP luminescence, 24 h | Potency, µM (highest dose often 92.2 µM), for inactives: top-dose activity change, negative = less growth, most hits filed as inhibitors | actives 0.21% (n = 360,000) | AID 651644; active = well fitted falling curve with a large enough effect; inconclusive = small, poorly fitted or top-dose-only effect; inactive = no such curve, though single readings can be large or run the other way; note: potency is the fitted concentration of half-maximal effect; % is set by controls: 0 for no effect and ±100 for the full control effect; nearly all actives have a fitted effect of over 50% in size
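Fission yeast RE007 carrying one integrated HIV-1 vpr copy, seeded at OD 0.01 in PMG+AL medium with 23 nL pinned compound. Grown 24 h at 30 degrees; viability read by BacTiter-Glo luminescence after 5 min.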
Active calls of the source: *; u = inconclusive; x = no result given; [ ] = dose if it differs, or a comment. The entries come from a sample that favours hits as a whole. Unless noted, calls come from the whole dose curve; as a rule, active = well fitted curve in the direction sought with a large enough effect; inconclusive = small, poorly fitted or top-dose-only effect, or another doubt; inactive = no such curve, though single readings can be large; an effect the other way counts as inactive or inconclusive.

SMILES	CHX counter	Shiga inhibitor	Giardia FBPA inh	Tb PYK inh	LmPK inhibitor	RE007 growth inh
COc1ccc(N2CC(NC(=O)/C=C\c3ccccc3)CC2=O)cc1OC (centres undefined)	x	x	x	3%	x	x
CC(C)N(CCO)C(=O)CCc1nnc(Cc2cccc(C(F)(F)F)c2)o1	19*	52	2%	-2%	-2%	11%
COc1cccc(/C=N/Nc2ccc([N+](=O)[O-])cn2)c1O	40*	91*	2%	2%	-14%	-33%
COc1cc2ccccc2cc1C(=O)Nc1cccc(-c2nc3cc(C)c(C)cc3o2)c1	x	x	x	-7%	x	x
CC(Sc1nc2c(c(=O)[nH]1)CCCC2)C(=O)Nc1cc(C(F)(F)F)ccc1Cl (centres undefined)	x	x	x	5%	x	x
O=C(N/N=C/c1ccccn1)c1ccccc1	48*	71*	9%	-1%	-10%	14%
O=C(N=C1SCC(=O)N1c1ccccc1)c1ccco1	31*	47	2%	0%	-4%	-6%
O=C(Nc1cccc([N+](=O)[O-])c1)Nc1cccs1	32*	37	-18%	-6%	-1%	7%
Cc1noc(C)c1S(=O)(=O)N(CC(=O)Nc1ccc(F)cc1F)c1ccc(C(C)C)cc1	x	x	x	-6%	x	x
O=C(CCC1CCCCC1)Nc1nccs1	29*	77*	5%	1%	-7%	5%
Cc1ccccc1C(=O)N1CC(=O)Nc2ccc(Cl)cc2C1c1ccccc1 (centres undefined)	x	x	x	1%	x	x
Cc1ccc2c(n1)sc1c(=O)n(-c3cccc(C(F)(F)F)c3)nnc12	x	x	x	0%	x	x
COc1ccc(C(=O)Nc2cc(C)c(NC(=O)c3ccccn3)cn2)cc1	40*	48*	-20%	-6%	-12%	-13%
O=C(Nc1nccs1)c1ccc2ccccc2c1	52*	79*	-8%	4%	1%	u
COc1ccc(-c2csc(NC(=O)Nc3ccccc3)n2)cc1	8	41	1%	-12%	1%	-9%
O=C(NCCSc1ccccc1)c1ccc(CN2CCOCC2)cc1	36*	62*	4%	2%	4%	-13%
CCOC(=O)CN(C(=O)CNC(=O)c1cccs1)C(C(=O)NC1CCCC1)c1ccncc1 (centres undefined)	2	-22	-2%	2%	-11%	-8%
COc1cccc(-c2nnc3n2N=C(c2ccc(OC)cc2OC)CS3)c1	12	-5	1%	x	x	x
CC(=O)N(Cc1ccc(F)cc1)C1=C(NCc2ccccc2)C(=O)c2ccccc2C1=O	15	19	u	-2%	-2%	7.1µM*
Cc1ccc2cc3cc(C(=O)N4CC(C)CC(C)C4)oc3nc2c1 (centres undefined)	27*	41*	-8%	-11%	0%	u
COC(=O)[C@@]1(Cc2ccc(OC)cc2)[C@H]2c3cc(C(=O)N(C)C)n(Cc4cc(C)n(C)n4)c3C[C@H]2CN1C(=O)c1ccccc1	x	x	0%	x	x	x
COc1ccc(NC(=O)Cn2nc(-c3ccncc3)ccc2=O)cc1Cl	x	x	x	-1%	x	x
CCOc1cc(/C=N\NC(=O)c2ccc(NC(=O)C(C)(C)C)cc2)ccc1OC(=O)c1ccc(OC)cc1	2	-6	2%	-23%	-1%	0%
CC(C)c1cc(C(=O)N/N=C/c2cccnc2)n[nH]1	17*	27	1%	2%	-2%	-2%
Cc1cc(NC(=O)Cc2ccccc2)c2ccccc2n1	0	-10	4%	0%	0%	-2%
SMILES	CHX counter	Shiga inhibitor	Giardia FBPA inh	Tb PYK inh	LmPK inhibitor	RE007 growth inh
Cc1c(C(=O)OCC(=O)N(C)Cc2ccccc2)oc2ccccc12	x	x	x	-2%	x	-7%
O=c1c(S(=O)(=O)c2cccc(Cl)c2)cn(Cc2ccccc2)c2cc(N3CCOCC3)c(F)cc12	x	x	x	5%	x	x
O=C(/C=C/c1ccc(F)cc1)c1ccccc1Br	20*	35	3%	-12%	1%	u
O=C(OCC#CCSc1nnc(-c2ccccc2)o1)c1cc2ccccc2o1	-3	-18	0%	-2%	4%	-23%
COC(=O)C/C=C1\c2ccc3c(c2[C@@H](OC)[C@@H]1C)OCO3	x	x	-5%	x	x	x
O=C(Nc1ccc(F)cc1)c1ccccc1F	42*	114*	-7%	-6%	-16%	-4%
Cc1nc2ccccc2c(=O)n1-c1ccc(Br)cn1	27*	55*	7%	1%	-2%	25%
CCOC(=O)c1c(NC(=O)c2cc3nc(-c4ccc(OC)cc4)cc(C(F)(F)F)n3n2)sc2c1CCC(C)C2 (centres undefined)	x	x	x	0%	x	x
COc1ccc(-c2cn(Cc3ccc([N+](=O)[O-])cc3)nn2)cc1	10	24*	-8%	2%	0%	-8%
Cc1ccc(C(=O)/C=C/c2ccc(F)cc2)o1	60*	76*	-6%	-10%	-9%	u
Clc1ccc(OCCCCSc2ncccn2)cc1	12	20	-1%	-8%	14%	-22%
CC(/C=C/c1ccc(O)cc1)=N/O	19*	28*	8%	-10%	u	-8%
CCOCC(=O)N1CCc2ccccc21	1	17	2%	-15%	-8%	-2%
COc1cc2c(cc1NC(=O)Cc1ccc(C)cc1)oc1ccccc12	73*	93*	-4%	-5%	-3%	-2%
COc1cc(-c2cc(C(=O)Nc3ccc(O)cc3)c3ccccc3n2)cc(OC)c1OC	-2	-8	-8%	-18%	7%	5%
COc1ccc(C2=NNC(c3cccs3)=Nc3ccc(OC)cc32)cc1	31*	70*	0%	-2%	0%	-11%
O=C(NC1CCCCC1)c1ccc(-c2cccc([N+](=O)[O-])c2)o1	56*	74*	u	0%	4%	-7%
CCN(CC)C(=O)COC(=O)c1cc(-c2ccc(OC)cc2)nc2ccccc12	23*	35	-6%	7%	5%	-2%
Cc1cc2nn(-c3ccccc3)nc2cc1NC(=O)c1cccc2c(Cl)cccc12	x	x	x	4%	x	x
CC(=O)[C@@]1(O)CC[C@H]2[C@@H]3C=C(Cl)C4=CC(=O)CC[C@]4(C)[C@H]3CC[C@@]21C	x	x	x	2%	x	x
COCCNC(=O)CSc1nc2cc3c(cc2c(=O)n1CCCCCC(=O)NCCc1ccc(OC)c(OC)c1)OCO3	x	x	x	-1%	x	x
CCOc1ccccc1NC(=O)c1ccc2c(Cl)c3c(nc2c1)CCCC3	x	x	x	4%	x	x
OCc1nc2ccccc2n1CCCOc1ccccc1	30*	35*	-3%	-2%	2%	1%
Cc1nonc1OCCNc1ccc([N+](=O)[O-])cc1[N+](=O)[O-]	-2	-5	1%	-6%	-1%	-8%
COc1ccc2[nH]cc(CCNc3ccnc(-c4ccc(N(C)C)cc4)n3)c2c1	x	x	-9%	x	x	x

Screening results deposited in PubChem by National Center for Advancing Translational Sciences (NCATS).
